D1 ag – Allosteric Agonists of the Human D1 Dopamine Receptor: qHTS; D(1A) dopamine receptor (Homo sapiens), P21728; HEK293 T-REx D1 cells, calcium flux, agonist mode; activation, % at 2 µM; 1% of 360,000 active; AID 504660, 2011; further: 0% is about no effect
Target sequence (P21728 whole entry, looked up): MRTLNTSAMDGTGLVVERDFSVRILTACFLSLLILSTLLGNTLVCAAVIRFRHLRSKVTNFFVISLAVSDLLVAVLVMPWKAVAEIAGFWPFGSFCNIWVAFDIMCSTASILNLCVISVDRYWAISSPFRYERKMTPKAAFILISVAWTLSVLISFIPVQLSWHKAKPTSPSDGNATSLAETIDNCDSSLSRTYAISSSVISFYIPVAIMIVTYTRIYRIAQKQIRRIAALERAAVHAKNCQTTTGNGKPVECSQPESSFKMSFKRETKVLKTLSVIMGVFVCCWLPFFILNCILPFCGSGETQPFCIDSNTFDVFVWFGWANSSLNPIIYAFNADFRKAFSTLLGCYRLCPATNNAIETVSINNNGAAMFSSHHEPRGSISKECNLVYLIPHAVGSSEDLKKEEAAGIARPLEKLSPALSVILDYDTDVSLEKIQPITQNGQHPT
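Inducible HEK293 T-REx D1 cells, force-coupled to calcium signalling, were plated at 4000 cells/well with tetracycline and held overnight at 30 C. After no-wash calcium dye loading, compound-evoked calcium rise over 180 s flagged agonists.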
TRHR PAM – qHTS for Small Molecule Agonists and Allosteric Enhancers of Human TRH Receptor: Primary Screen for Enhancers; Thyrotropin-releasing hormone receptor (Homo sapiens), P34981; TRHR cells, fluo-8 calcium fluorescence, EC20 TRH enhancement; enhancement, % at 2 µM; 0.66% of 360,000 active; AID 493056, 2011; in the data active means enhancement above about 30%; further: 0% is about no effect
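TRHR-expressing cells loaded with fluo-8 calcium dye were read kinetically (ex 480/em 530) during compound addition, then stimulated with an EC20 of TRH (10 nM final). Enhancement of the Gq-mediated intracellular calcium response was scored.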
D1 potentiator – Potentiators of Human D1 Dopamine Receptor: qHTS; 0.036% of 360,000 active; HEK293 TREx D1 cells, calcium flux, dopamine EC20 potentiation; D(1A) dopamine receptor (Homo sapiens), P21728; potentiation, % at 10 µM; in the data active means potentiation above about 30%; further: 0% is about no effect
D1 antagonist – Antagonist of Human D 1 Dopamine Receptor: qHTS; 3.2% of 360,000 active; HEK293 TREx D1 cells, calcium flux, dopamine EC80; hits give low values; activity change, negative = inhibition, % at 10 µM; AID 504652, 2011; in the data active means activity change below about -30%; further: on the % scale 0 is the no-effect control and ±100 the full control effect
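Allosteric or orthosteric antagonism assessed as attenuation of the calcium response to EC80 dopamine, added 180 s after compound, in induced HEK293 Trex D1 cells loaded with no-wash calcium dye.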
TRHR ag – qHTS for Small Molecule Agonists and Allosteric Enhancers of Human TRH Receptor: Primary Screen for Agonists. Thyrotropin-releasing hormone receptor (Homo sapiens), P34981. TRHR cells, calcium flux fluo-8, FDSS agonist mode. activation, % at 2 µM. 0.18% of 360,000 active. AID 493084, 2011; further: 0% is about no effect
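TRHR-expressing cells, plated overnight in medium with 10% serum, were loaded with fluo-8 calcium dye at room temperature. After a 10 s baseline, library compound was pin-added and calcium release was recorded kinetically (ex 480/em 530) as agonist response.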
USP1-UAF1 inh – Inhibitors of USP1/UAF1: Primary Screen | Ubiquitin carboxyl-terminal hydrolase 1 (Homo sapiens), O94782 | recombinant USP1/UAF1, Ub-Rhodamine cleavage fluorescence | Potency, µM (top dose mostly 57.1 µM), for the others: at the highest dose activity change, negative = inhibition, hits mostly inhibitors | 0.23% of 390,000 active | AID 743255, 2014; active means well fitted inhibition curve with a large enough effect; inconclusive means small, poorly fitted or top-dose-only effect; inactive means no such curve, though single readings can be large or run the other way; further: potency means the concentration at half of the fitted maximal effect; on the % scale 0 is the no-effect control and ±100 the full control effect; nearly all actives have a fitted effect of over 60% in size
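High-throughput fluorogenic screen: 1nM USP1/UAF1 complex, Ub-Rho substrate 150nM final, 50mM HEPES pH 7.8 with 0.5mM EDTA, 0.1 mg/ml BSA, 1mM TCEP and 0.01% Tween-20.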
Starred values were filed as active, the others as inactive; ? = inconclusive; / = no result shown; ! = not confirmed by another sample. An excerpt weighted towards active compounds, which were near 4.4% of everything screened. Unless noted, no stated cut-off is given here; in the data, active means activation above about 30%; inactive means the rest.

SMILES	D1 ag	TRHR PAM	D1 potentiator	D1 antagonist	TRHR ag	USP1-UAF1 inh
c1cncc(-c2nc(NCc3ccc4c(c3)OCO4)c3ccccc3n2)c1	3	32*	-2	-5	2	-20%
C1=C(c2ccccc2)CCN(c2ncnc3nc[nH]c23)C1	2	-6	-10	-66*	1	0%
O=C1S/C(=C\c2ccc(N3CCOCC3)o2)C(=O)N1c1ccccc1	159*	9	7	26	63*	28µM*
NS(=O)(=O)c1ccc(N=Nc2ccc(O)c3ncccc23)cc1	5	10	-1	3	-2	-24%
CCOC(=O)C1=C(COC(=O)CC(C)c2ccccc2)NC(=O)NC1C (configuration not stated)	0	0	-7	-10	0	-23%
CC(C)OC(=O)c1c(NC(=O)c2cc3nc(-c4ccccc4)cc(C(F)(F)F)n3n2)sc2c1CCCC2	3	-8	-1	18	1	-9%
O=C(NCc1ccco1)c1ccccc1-c1nc(-c2ccc(F)cc2)no1	0	8	2	-45*	0	-1%
CCOc1ccc(NC(=O)CCN2CCN(c3ccccc3F)CC2)cc1	1	6	-9	-16	0	-16%
C#CCn1c(=NC(=O)c2sc3ccccc3c2Cl)sc2cc(S(N)(=O)=O)ccc21	1	-3	1	5	1	-19%
O=C(CN1C2CCCC1CC(NC(=O)c1ccccc1)C2)Nc1ccccc1 (configuration not stated)	9	40*	-4	-53*	-2	?
O=C(NC(=S)Nc1ccc(F)cc1)c1ccc2c(c1)OCCO2	3	33*	-4	-3	1	-2%
Oc1ccc(Br)cc1/C=N/n1c(C2CCCCC2)n[nH]c1=S	37*	3	3	-8	-1	-15%
CCC(C(=O)Nc1ccc(C)cc1)c1ccccc1 (configuration not stated)	12	0	0	11	2	1%
COc1ccc(C(=O)Nc2cccc([N+](=O)[O-])c2)cc1Br	/	/	/	/	/	-24%
CC(=O)Nc1ccc(N(CC(=O)NC2CCCC2)C(=O)CCC(=O)Nc2cc(C)on2)cc1	2	5	-7	-13	0	-5%
CC(C)C(=O)Nc1nnc(SCC(=O)Nc2ccc3c(c2)OCCO3)s1	4	7	-4	16	0	-11%
O=C(COC(=O)CC(c1ccccc1)c1ccccc1)NCc1ccc(Cl)cc1	29	-6	-6	-34*	4	-8%
Cc1ccc(NC(=O)c2cc(S(=O)(=O)N3CCc4ccccc43)cn2C)cc1	1	0	-4	-5	0	-20%
CCc1cccc(NC(=O)C2CCCN2S(=O)(=O)c2ccc3nc(-c4ccccc4)[nH]c3c2)c1 (configuration not stated)	4	-3	-1	12	1	-2%
Cc1ccccc1N(C(=O)c1csnn1)C(C(=O)NC1CCCCC1)c1ccncc1 (configuration not stated)	1	32*	-3	9	-1	2%
CCOC(=O)c1c(C)[nH]c(C)c1S(=O)(=O)NCC(=O)N1CCN(c2ccccc2OC)CC1	4	7	0	0	-1	-20%
COc1ccc(CCNC(=O)c2ccc3nc(Cc4ccccc4)oc3c2)cc1OC	13	1	-3	-20	0	-16%
CN1CCc2c(sc(NC(=O)CSc3ccccc3)c2-c2nc3ccccc3s2)C1	400*	-19	-2	-54*	115*	?

Bioassay records from PubChem BioAssay.
